The nature of the assay: qHTS for Inhibitors of Plasmodium falciparum (CP250) proliferation (AID 504320). The method in brief:
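Erythrocytes infected with P. falciparum line (0.3% parasitemia, 2.5% hematocrit final) incubated with compounds 72 h at 37 °C, 5% CO2; SYBR Green lysis buffer added, fluorescence read next day. Normalized to 0.29 uM artemisinin and DMSO.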
In general terms: In qHTS, concentration-response curves come from the screen itself.

The results in this text go back to PubChem BioAssay (NCATS).

SMILES strings stand for the structures. Inconclusive results are not listed. A call without a number means that no potency is given here. Activity calls are given as the source filed them. The call rests on the fitted dose curve; in most records, active means well fitted inhibition curve with a large enough effect; inconclusive means small, poorly fitted or top-dose-only effect, or effect the other way; inactive means flat fitted curve, though single readings scatter.
Potency means the concentration at half of the fitted maximal effect.

On to `CCCCCCC#C[C@@H]1C=C[C@H](OC(C)=O)[C@@H](COC(C)=O)O1`, for which the Potency entry is “inactive”.

In the case of `COc1ccc([C@]23Cc4cc(C#N)ccc4[C@H](O2)c2c(cc(-c4ccccc4)oc2=O)O3)cc1`, the Potency entry is “inactive”.

As to `CCOC(=O)OC[C@H]1O[C@H](C#Cc2ccccc2)C=C[C@H]1OC(=O)OCC`, the Potency result was “inactive”.

With `COC(=O)N1C2CC(=O)O[C@@H]3c4cc5c(cc4[C@]1(C)[C@@]3(Br)c1ccccc12)OCO5`, the Potency is 1.2 µM (active).

Regarding `COC(=O)C1=C(C(=O)OC)[C@@H]2Nc3ccccc3[C@@]23C[C@@H](C(=O)OC)N(C(=O)c2cccs2)C3=N1`, the Potency entry is “inactive”.

On to `COC(=O)CCCC1=CC2=C(c3ccccc3)C(=O)C(C)(OC(=O)C3CCCC3)C(=O)C2=CN1CCc1c[nH]c2ccccc12` (configuration not stated), for which the Potency result was “inactive”.

Take `O=C1C=CC2(OCCCO2)C(Br)=C1CO`: the Potency entry is “inactive”.

As for `C#CCCCON=C1C[C@@H](O)[C@@H](O)[C@@H]2[C@H]3C(=O)N([C@@H](C)c4ccccc4)C(=O)[C@@H]3CC[C@H]12`, the Potency result is “inactive”.

Turning to `COc1ccc([C@]23Cc4cc(OC)c(OC)cc4[C@H](O2)c2c(c4ccccc4oc2=O)O3)cc1`, the Potency result was “inactive”.

Turning to `C[C@H]1Cc2c(-c3ccccc3)nc3c(c2CO1)CN(C(=O)NCCc1c[nH]c2ccccc12)CC3`, the Potency result is “inactive”.

For `COC(=O)CCC(=O)OC1(C)C(=O)C2=CN(CCc3c[nH]c4ccccc34)C(c3ccc(OC)cc3)=CC2=C(Br)C1=O` (configuration not stated), the Potency entry was “inactive”.

On to `COC(=O)C1=C(C(=O)OC)[C@@H]2N(C)c3ccc(OC)cc3[C@@]23C[C@@H](C(=O)OC)N(S(=O)(=O)c2c(C)noc2C)C3=N1`, for which the Potency entry is “inactive”.
